What all share (assay): yeast three-hybrid, YBZ-1, SC-Leu-His + 0.5 mM 3-AT, 4 days
Holding throughout (settings): tags: N-Gal4 AD-HA kept; label: inside an RPR1-promoter hybrid RNA with tandem MS2 sites; ssRNA

One experiment addresses PUM1 PUF domain R1-RTS (Homo sapiens, UniProt Q14671 828-1176, S863R;R864T;Q867S). The method in brief: (§1)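 Pumilio-1 PUF domain libraries, randomized (NNK) at the three base-contacting residues of each repeat, were co-expressed with matching RNA elements from a centromeric plasmid in strain YBZ-1 (LexA–MS2 coat fusion, HIS3 reporter). Transformants were plated on SC-Leu (input) and SC-Leu-His + 0.5 mM 3-AT (selection) for four days, and repeat regions were PCR-amplified and Illumina-sequenced. The interaction score is the log2 change in variant frequency from input to selection, with pseudocount 1 where absent.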

For another experiment, the target named is PUM1 PUF domain R1-KVI (Homo sapiens, UniProt Q14671 828-1176, S863K;R864V;Q867I). The method in brief:
as §1

The target of a further experiment is PUM1 PUF domain R7-KPV (Homo sapiens, UniProt Q14671 828-1176, S1079K;N1080P;E1083V). The gist of the method: as §1
The target of another experiment is PUM1 PUF domain R3-SRT (Homo sapiens, UniProt Q14671 828-1176, C935S;Q939T). The gist of the method: as §1
Another experiment has as its target PUM1 PUF domain R3-TRW (Homo sapiens, UniProt Q14671 828-1176, C935T;Q939W). The method in brief: as §1
Another experiment has as its target PUM1 PUF domain R8-LFK (Homo sapiens, UniProt Q14671 828-1176, N1122L;Y1123F;Q1126K). The gist of the method:
as §1

Another experiment deals with PUM1 PUF domain R4-CMC (Homo sapiens, UniProt Q14671 828-1176, N971C;H972M;Q975C). The method in brief:
as §1

In the next experiment the target is T1, PUM1 PUF domain R6-RHS (Homo sapiens, UniProt Q14671 828-1176, N1043R;Y1044H;Q1047S).
T1 sequence: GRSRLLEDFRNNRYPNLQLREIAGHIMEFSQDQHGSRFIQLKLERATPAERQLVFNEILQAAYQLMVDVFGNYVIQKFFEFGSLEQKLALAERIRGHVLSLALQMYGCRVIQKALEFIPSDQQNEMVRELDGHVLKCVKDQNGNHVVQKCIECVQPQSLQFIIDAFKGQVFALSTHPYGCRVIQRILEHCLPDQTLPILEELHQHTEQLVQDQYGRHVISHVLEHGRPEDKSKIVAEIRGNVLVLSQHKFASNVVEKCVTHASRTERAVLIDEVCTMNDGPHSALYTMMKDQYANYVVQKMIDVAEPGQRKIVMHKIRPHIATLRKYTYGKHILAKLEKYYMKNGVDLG
The method in brief: as §1

For another experiment, the target named is PUM1 PUF domain R4-ANC (Homo sapiens, UniProt Q14671 828-1176, N971A;H972N;Q975C). The method in brief: as §1
PUM1 PUF domain R4-ANC, sequence (Q14671 828-1176 N971A/H972N/Q975C): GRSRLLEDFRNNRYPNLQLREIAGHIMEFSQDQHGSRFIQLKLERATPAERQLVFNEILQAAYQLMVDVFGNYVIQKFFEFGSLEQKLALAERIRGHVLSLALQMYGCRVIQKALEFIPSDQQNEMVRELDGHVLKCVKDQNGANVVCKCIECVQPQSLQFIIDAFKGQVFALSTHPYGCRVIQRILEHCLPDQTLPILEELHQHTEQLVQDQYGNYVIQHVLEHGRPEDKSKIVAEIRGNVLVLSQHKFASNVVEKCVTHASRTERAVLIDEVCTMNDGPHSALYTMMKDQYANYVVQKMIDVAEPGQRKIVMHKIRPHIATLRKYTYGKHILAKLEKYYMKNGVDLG
A further experiment has as its target PUM1 PUF domain R2-LFS (Homo sapiens, UniProt Q14671 828-1176, N899L;Y900F;Q903S). The gist of the method: as §1

The record followed here is PMC8384837, “Expanding the binding specificity for RNA recognition by a PUF domain”.

As to “GGCUAGAACUAGUGGAUCCCCCGGCGCCCGGCGGCUCGAGCCCGGGUAAGUGUAAAUUGUCUGCAUGCCGCCGGGCGCCAUGCCUGCAGGUCGACUCUAGAAAACAUG”, the binding signal in the experiment with PUM1 PUF domain R1-RTS is 4.22 log2 enrichment (interaction score); in the experiment with PUM1 PUF domain R1-KVI, 4.79 log2 enrichment (interaction score).
In the case of “GGCUAGAACUAGUGGAUCCCCCGGCGCCCGGCGGCUCGAGCCCGGGUAAGUCUAAAUAGUCUGCAUGCCGCCGGGCGCCAUGCCUGCAGGUCGACUCUAGAAAACAUG”, in the experiment with PUM1 PUF domain R7-KPV, the binding signal is 4.07 log2 enrichment (interaction score).
With “GGCUAGAACUAGUGGAUCCCCCGGCGCCCGGCGGCUCGAGCCCGGGUAAGUGUAAGUAGUCUGCAUGCCGCCGGGCGCCAUGCCUGCAGGUCGACUCUAGAAAACAUG”, in the experiment with PUM1 PUF domain R3-SRT, the binding signal is 4.32 log2 enrichment (interaction score).
As to “GGCUAGAACUAGUGGAUCCCCCGGCGCCCGGCGGCUCGAGCCCGGGUAAGUGUAAUUAGUCUGCAUGCCGCCGGGCGCCAUGCCUGCAGGUCGACUCUAGAAAACAUG”, the binding signal with PUM1 PUF domain R3-TRW is 0.56 log2 enrichment (interaction score); with PUM1 PUF domain R3-SRT it was 1.65 log2 enrichment (interaction score).
With “GGCUAGAACUAGUGGAUCCCCCGGCGCCCGGCGGCUCGAGCCCGGGUAAGUGUAAAUAGUCUGCAUGCCGCCGGGCGCCAUGCCUGCAGGUCGACUCUAGAAAACAUG”, the binding signal is 4.35 log2 enrichment (interaction score) in the experiment with PUM1 PUF domain R3-TRW; 4.86 log2 enrichment (interaction score) in the experiment with PUM1 PUF domain R8-LFK; 4.56 log2 enrichment (interaction score) with PUM1 PUF domain R3-SRT; 2.5 log2 enrichment (interaction score) with PUM1 PUF domain R4-CMC; 2.73 log2 enrichment (interaction score) in the experiment with PUM1 PUF domain R6-RHS.
With “GGCUAGAACUAGUGGAUCCCCCGGCGCCCGGCGGCUCGAGCCCGGGUAAGCGUAAAUAGUCUGCAUGCCGCCGGGCGCCAUGCCUGCAGGUCGACUCUAGAAAACAUG”, the binding signal with PUM1 PUF domain R8-LFK is 5.27 log2 enrichment (interaction score).
“GGCUAGAACUAGUGGAUCCCCCGGCGCCCGGCGGCUCGAGCCCGGGUAAGUGUAAAUGGUCUGCAUGCCGCCGGGCGCCAUGCCUGCAGGUCGACUCUAGAAAACAUG”: the binding signal with PUM1 PUF domain R1-KVI is 2.15 log2 enrichment (interaction score).
As to “GGCUAGAACUAGUGGAUCCCCCGGCGCCCGGCGGCUCGAGCCCGGGUAAGUGUACAUAGUCUGCAUGCCGCCGGGCGCCAUGCCUGCAGGUCGACUCUAGAAAACAUG”, the binding signal is 2.65 log2 enrichment (interaction score) with PUM1 PUF domain R4-ANC and 2.87 log2 enrichment (interaction score) with PUM1 PUF domain R4-CMC.
On to “GGCUAGAACUAGUGGAUCCCCCGGCGCCCGGCGGCUCGAGCCCGGGUAAGUUUAAAUAGUCUGCAUGCCGCCGGGCGCCAUGCCUGCAGGUCGACUCUAGAAAACAUG”, for which the binding signal with PUM1 PUF domain R7-KPV is 4.82 log2 enrichment (interaction score).
With “GGCUAGAACUAGUGGAUCCCCCGGCGCCCGGCGGCUCGAGCCCGGGUAAGUGUAAAUCGUCUGCAUGCCGCCGGGCGCCAUGCCUGCAGGUCGACUCUAGAAAACAUG”, the binding signal in the experiment with PUM1 PUF domain R1-RTS is 4.45 log2 enrichment (interaction score).
Regarding “GGCUAGAACUAGUGGAUCCCCCGGCGCCCGGCGGCUCGAGCCCGGGUAAGUGUAUAUAGUCUGCAUGCCGCCGGGCGCCAUGCCUGCAGGUCGACUCUAGAAAACAUG”, the binding signal was 4.27 log2 enrichment (interaction score) with PUM1 PUF domain R4-ANC and 5.2 log2 enrichment (interaction score) with PUM1 PUF domain R4-CMC.
For the sequence “GGCUAGAACUAGUGGAUCCCCCGGCGCCCGGCGGCUCGAGCCCGGGUAAGUGUAAAAAGUCUGCAUGCCGCCGGGCGCCAUGCCUGCAGGUCGACUCUAGAAAACAUG”, in the experiment with PUM1 PUF domain R2-LFS, the binding signal was 3.97 log2 enrichment (interaction score).
